Screens deposited in PubChem by several laboratories.
A selection: hits, their analogues and other compounds. The true share with any hit is near 2.8%.
LMP1 NFkB inh: inhibitors of Epstein-Barr LMP1-induced NF-kappaB reporter | LMP1-induced NF-kappaB luciferase reporter cells, luminescence | inhibition, % at 12.5 µM | hit rate 0.69% among 350,000 | AID 504558; in the data active = inhibition above about 41%; inconclusive = no clear call, values can overlap the other calls;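 note: 0% = neutral control wells and 100% = reference inhibitor control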
Peg3 promoter: reduces Peg3 promoter-driven luciferase expression in HeLa | HeLa PEG-Prom luciferase reporter, luminescence, overnight | inhibition, % at 20 µM | hit rate 1.7% among 360,000;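 active = inhibition of at least 50% at 20 µM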
TRPM1 prom inh: reduces MITF-dependent TRPM1 promoter luciferase signal; SK-MEL-5 TRPM1 promoter luciferase, 24 h; hit rate 0.83% among 330,000; inhibition, % at 12.5 µM;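 active = mean inhibition across replicates of 60% or more, whatever share of single replicates reaches that level; inconclusive = some that reach 60%, reason not given; inactive = mean inhibition across replicates below 60%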
HIF-2a block: blocks HIF-2a reporter activity; 786-0 RCC cells HIF-2a reporter, luciferase luminescence, overnight; inhibition, % at 18.8 µM; hit rate 0.72% among 360,000;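 active = inhibition of the luminescence signal of 40% or more relative to plate controls, in a single-dose primary screen at 18.75 µM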
PAX8 inh HTS: PAX8 transcriptional activity inhibition. RMG-I TPO-luciferase reporter, SteadyGlo, 24 h. inhibition, % at 12.6 µM. hit rate 1.2% among 360,000. AID 652154;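 active = mean replicate inhibition at least 60% with every replicate also reaching 60%; inconclusive = only one of the two criteria is met; inactive = mean below 60% and not all replicates reaching 60%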;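 note: luciferase light reporting Pax8 driven TPO promoter activity; plate controls were median of neutral control wells for no effect and mitoxantrone controls for full effect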
Shn3 3UTR inh: Schnurri-3 reporter inhibition in Clone20 osteoblasts. Clone20 osteoblast Shn3 3'UTR firefly luciferase, 24 h. inhibition, % at 12.5 µM. hit rate 0.52% among 360,000. AID 588674;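 active = mean inhibition of at least 75% with every replicate also reaching 75%; inconclusive = mean inhibition at least 75% but some replicate below; inactive = mean inhibition below 75%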;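 note: 0% = median of neutral control wells and 100% = pilot-screen positive control compound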
* marks the source's active call; other numbers are inactive results; ? = inconclusive; nt = no result given; ! = repeats disagree.

SMILES	LMP1 NFkB inh	Peg3 promoter	TRPM1 prom inh	HIF-2a block	PAX8 inh HTS	Shn3 3UTR inh
C#CCOCCOCCOCCNc1nc(N2CCN(C(=O)CCCCCCCCCCNC(=O)[C@H]([C@@H](C)CC)n3cc(CCCCCN)nn3)CC2)nc(N2CCN(C(=O)CCCCCCCCCCNC(=O)[C@H](CO)n3cc(CCCCCN)nn3)CC2)n1	6	99*	82*	-3	nt	30
C[C@@H]1CN([C@H](C)CO)C(=O)c2cc(NC(=O)C3CC3)ccc2O[C@H]1CN(C)Cc1ccncc1	nt	nt	nt	nt	6	nt
O=C(Nc1ccc(-c2nnc3n2CCCCC3)cc1)c1cc2ccccc2o1	2	-12	9	-6	-21	14
Cc1cccc2sc(NC(=O)c3cccc(S(=O)(=O)N4CCc5ccccc54)c3)nc12	0	23	16	6	-3	-15
COc1ccc(-c2cnc3c(c2)C(=O)N([C@H](C)CO)C[C@@H](C)[C@@H](CN(C)C(=O)C2CCOCC2)O3)cc1	nt	nt	nt	nt	-9	nt
NC(Cc1ccc(C(F)(F)F)cc1)c1csc(NC(=O)NCCc2ccccc2)n1 (centres undefined)	nt	109*	nt	3	-47	52
C[C@H]1CN([C@@H](C)CO)C(=O)c2c(c3ccccc3n2C)-c2ccccc2CO[C@H]1CN(C)S(=O)(=O)c1ccc([N+](=O)[O-])cc1	nt	nt	nt	nt	91*	nt
O=C(CC1CC1)N[C@H]1CC[C@@H](CCNS(=O)(=O)c2ccc(F)cc2)O[C@@H]1CO	nt	nt	nt	nt	-5	nt
COc1ccc(OC)c(-c2nnc3n2N=C(c2ccc(OC)c(OC4CCOC4)c2)CS3)c1 (centres undefined)	26	2	71*	20	97*	12
COc1ccc(-c2cc3nc(NCCCN(C)C)n(C)c(=O)c3s2)cc1OC	nt	-24	nt	-15	-29	-5
COc1cc(/C=N/N=C(N)N)ccc1OCc1ccc(Cl)cc1	13	103*	89*	-104	-17	56
Cc1c(Cc2ccccc2)c(=O)oc2c(C)c(OCC(=O)Nc3ccc(C#N)cc3)ccc12	8	27	10	18	23	-6
O=C(NCc1nc2ccccc2[nH]1)C1=C[C@@H](c2ccc(Br)cc2)C[C@@H](OCc2ccc(CO)cc2)O1	3	23	7	19	85*!	3
CC(=O)N1c2ccc(S(=O)(=O)N3CCC(C(=O)Nc4cccc(Cl)c4)CC3)cc2CC1C (centres undefined)	8	8	17	24	45	89*
FC(F)(F)C1=Nc2cccc3cccc(c23)N1	-4	111*	34	-5	-2	-4
O=C(NCCc1csc(-c2cccnc2)n1)c1cccc2ccccc12	89*	6	-6	-5	12	-25
COc1ccc(NC(=O)N(C)C[C@@H]2Oc3c(cccc3N(C)C)C(=O)N([C@H](C)CO)C[C@@H]2C)cc1	nt	nt	nt	nt	8	nt
CCN(CC)c1ccc(/C=N/NC(=O)c2cccc(S(=O)(=O)Nc3ccccc3OC)c2)c(O)c1	58*	47	72*	20	74*	83
Cc1ccc(S(=O)(=O)Nc2ccc3c(c2)C(=O)N([C@H](C)CO)C[C@@H](C)[C@H](CN(C)C(=O)Nc2ccc(C(F)(F)F)cc2)OCCCC[C@@H](C)O3)cc1	nt	nt	nt	nt	69*	nt
COc1ccccc1S(=O)(=O)N[C@H]1C=C[C@@H](CC(=O)N2CCOCC2)O[C@@H]1CO	nt	nt	nt	nt	-16	nt
Cc1nc2ccccc2n1/N=C/c1ccc([N+](=O)[O-])o1	3	-8	10	-24	nt	4
O=[N+]([O-])c1ccc(/C=N/n2c(CO)nc3ccccc32)s1	-25	45	72*	11	14	-14
Cc1ccc(S(=O)(=O)Nc2cccc3c2O[C@H](CN(C)Cc2ccncc2)[C@H](C)CN([C@H](C)CO)C3=O)cc1	nt	nt	nt	nt	-2	nt
O=C(Nc1cccc(F)c1)N1CCCCN2[C@H](C1)[C@@H](c1ccc(-c3ccncc3)cc1)[C@@H]2CO	nt	nt	nt	nt	11	nt
C[C@H](CO)N1C[C@H](C)[C@@H](CN(C)S(=O)(=O)c2cccs2)Oc2ccc(NC(=O)C3CCCCC3)cc2CC1=O	nt	nt	nt	nt	10	nt
SMILES	LMP1 NFkB inh	Peg3 promoter	TRPM1 prom inh	HIF-2a block	PAX8 inh HTS	Shn3 3UTR inh
CC(OC(=O)CCCc1nc2ccccc2s1)C(=O)NC(N)=O (centres undefined)	0	-5	15	8	-7	3
Cc1nnc(N/N=C/c2cc(C)n(-c3ccc(F)cc3)c2C)n1N	-3	-18	-10	-38	120*	-4
O=C(COc1ccc([N+](=O)[O-])cc1)Nc1ccc(C(=O)NCc2cccnc2)cc1	-14	75*	6	19	nt	75
CCCCc1ccc(NC(=S)NCC2CCCO2)cc1 (centres undefined)	3	-54	5	-99	-13	6
CO[C@@H]1CN(C)C(=O)c2cc(NS(C)(=O)=O)ccc2OC[C@@H](C)N(C(=O)C2CCCC2)C[C@H]1C	nt	nt	nt	nt	-30	nt
C[C@@H]1CN([C@H](C)CO)C(=O)CCCn2cc(nn2)CO[C@H]1CN(C)C(=O)Nc1ccc(-c2cccs2)cc1	-3	-3	nt	-15	82*	-22
C[C@H](CO)N1C[C@H](C)[C@@H](CN(C)Cc2ccc(Oc3ccccc3)cc2)OCc2ccccc2-c2ccccc2C1=O	nt	nt	nt	nt	35	nt
O=C(c1ccccc1F)N1CC(=O)N2[C@H](CO)[C@@H](c3ccc(-c4ccc(F)cc4)cc3)[C@@H]2C1	nt	nt	nt	nt	23	nt
COc1cc(/C=N/NC(=O)c2ccc(CN3c4cccc5cccc(c45)S3(=O)=O)cc2)cc(OC)c1O	8	57*	7	10	4	13
Cc1ccc(-n2nnc(-c3nccs3)n2)cc1	58*	48	55	51*	36	-4
CC(C)NC(=O)Nc1ccc2c(c1)CC(=O)N([C@H](C)CO)C[C@H](C)[C@H](CN(C)C(=O)NC(C)C)O2	nt	nt	nt	nt	2	nt
Cc1ccc(C(=O)N/C(=C\c2ccc(-c3ccccc3[N+](=O)[O-])o2)C(=O)NCCN(C)C)cc1	-2	-40	77*	-10	17	-17
COc1ccc(/C=C2/Sc3ccc(C(=O)NCCCN4CCOCC4)cc3NC2=O)cc1OC	1	88*	7	23	25	6
COCc1c(C(=O)Nc2ccc3nc(N4CCOCC4)sc3c2)oc2ccccc12	-6	51*	-5	-63	2	36
C=CCNc1nc(NCc2cccc(OC)c2)c2sc(-c3ccccc3)cc2n1	nt	-27	nt	-187	-9	4
